Inconclusive results are not listed. The source made the active and inactive calls. The call rests on the fitted dose curve; in most records, active means well fitted curve in the direction sought with a large enough effect; inconclusive means small, poorly fitted or top-dose-only effect, or another doubt; inactive means no such curve, though single readings can be large; an effect the other way counts as inactive or inconclusive.
Experiments:
[1] = Quantitative High-Throughput drug screen in 47 multiple myeloma cell lines against the NCATS MIPE library collection: KMS12BM_JCRB cell viability assay (AID 1918971); further: nearly all actives have a fitted effect of over 35% in size
In short: (§1)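 Myeloma cells (500 per well) were exposed to MIPE 4.0 compounds by pin transfer and incubated 48 hours at 37C, 5% CO2. Viability was read as ATP by CellTiter-Glo luminescence, normalised to DMSO (100%) and media-only (0%) wells.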

[2] = Quantitative High-Throughput drug screen in 47 multiple myeloma cell lines against the NCATS MIPE library collection: KMS26_JCRB cell viability assay (AID 1918975); further: nearly all actives have a fitted effect of over 45% in size
In short: as §1

[3] = Quantitative High-Throughput drug screen in 47 multiple myeloma cell lines against the NCATS MIPE library collection: MMM1_PLB cell viability assay (AID 1918976); further: nearly all actives have a fitted effect of over 35% in size
In short: (§2)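 Plated at 500 cells per well, myeloma lines received MIPE 4.0 compounds by pin tool. Following 48 h culture at 37 °C, CellTiter-Glo luminescence gave viability relative to DMSO and media-only controls.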

[4] = Quantitative High-Throughput drug screen in 47 multiple myeloma cell lines against the NCATS MIPE library collection: OCIMY1_PLB cell viability assay (AID 1918979); further: nearly all actives have a fitted effect of over 35% in size
In short: as §2

[5] = Quantitative High-Throughput drug screen in 47 multiple myeloma cell lines against the NCATS MIPE library collection: MM1S_ATCC cell viability assay (AID 1918980); further: nearly all actives have a fitted effect of over 45% in size
In short: as §2

[6] = Quantitative High-Throughput drug screen in 47 multiple myeloma cell lines against the NCATS MIPE library collection: KMS12PE_JCRB cell viability assay (AID 1918972); further: nearly all actives have a fitted effect of over 30% in size
In short: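 We plated 500 myeloma cells per well, pinned in MIPE 4.0 compounds, and incubated for 48 hours at 37C. ATP was then quantified with CellTiter-Glo, with DMSO and media-only wells defining 100% and 0%.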

[7] = Quantitative High-Throughput drug screen in 47 multiple myeloma cell lines against the NCATS MIPE library collection: KMS20_JCRB cell viability assay (AID 1918973); further: nearly all actives have a fitted effect of over 45% in size
In short: (§3)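 Approved and investigational drugs from MIPE 4.0 were added by pin tool to 500 cells per well. After 48 hours at 37C, ATP-based CellTiter-Glo luminescence indicated remaining viability.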

[8] = Quantitative High-Throughput drug screen in 47 multiple myeloma cell lines against the NCATS MIPE library collection: KMS21BM_JCRB cell viability assay (AID 1918974); details: ATP luminescence, 48 h; viability: at 45.8 µM (top of the series) unless noted
In short: as §3

[9] = Quantitative High-Throughput drug screen in 47 multiple myeloma cell lines against the NCATS MIPE library collection: MOLP8_DSMZ cell viability assay (AID 1918977); further: nearly all actives have a fitted effect of over 45% in size
In short: as §2

[10] = Quantitative High-Throughput drug screen in 47 multiple myeloma cell lines against the NCATS MIPE library collection: NCIH929_DSMZ cell viability assay (AID 1918978); further: nearly all actives have a fitted effect of over 35% in size
In short: as §2

Measured: Potency
Potency means the concentration at half of the fitted maximal effect.

CC(C)OC(=O)C(C)(C)Oc1ccc(C(=O)c2ccc(Cl)cc2)cc1
active: [1] 13.2 µM | [2] 11.8 µM | [3] 18.7 µM
inactive: [4] | [5]

O=C(NC1CCOCC1)c1ccc(-c2cc(-c3cn[nH]c3-c3ccccn3)ccn2)cc1
inactive: [1] | [2]

CN1CCN(CCOc2cc(OC3CCOCC3)c3c(Nc4c(Cl)ccc5c4OCO5)ncnc3c2)CC1
active: [6] 14.8 µM | [7] 8.33 µM | [8] 1.87 µM | [9] 16.6 µM | [10] 18.7 µM
inactive: [4]

CC1(C)CCC(CN2CCN(c3ccc(C(=O)NS(=O)(=O)c4ccc(NCC5CCOCC5)c([N+](=O)[O-])c4)c(Oc4cnc5[nH]ccc5c4)c3)CC2)=C(c2ccc(Cl)cc2)C1
active: [1] 0.0526 µM | [2] 18.7 µM | [3] 0.166 µM | [9] 18.7 µM | [10] 23.5 µM | [4] 10.5 µM | [5] 23.5 µM

CC(C(=O)O)c1ccc(-c2ccccc2)c(F)c1 (centres undefined)
inactive: [6] | [4]
active: [7] 4.69 µM | [3] 1.87 µM | [5] 26.4 µM

Cc1cccc(Nc2nc(-c3ccncc3)cs2)c1
active: [6] 14.8 µM

NC(=O)c1cnc(-c2ccc(C3(N)CCC3)cc2)c(-c2ccccc2)c1
active: [1] 8.33 µM | [3] 0.743 µM | [10] 1.48 µM

CC[C@H]1OC(=O)[C@H](C)C(=O)[C@H](C)[C@@H](O[C@H]2O[C@H](C)C[C@H](N(C)C)[C@@H]2O)[C@](C)(OC)C[C@@H](C)C(=O)[C@H](C)[C@H]2N(CCCCn3cnc(-c4cccnc4)c3)C(=O)O[C@]12C
active: [1] 29.6 µM | [3] 18.7 µM

C=CCc1ccc(O)c(-c2ccc(O)c(CC=C)c2)c1
active: [6] 20.9 µM | [7] 23.5 µM | [5] 18.7 µM

O=C(O)CCC1CCC(c2cc(F)ccc2F)(S(=O)(=O)c2ccc(Cl)cc2)CC1 (centres undefined)
inactive: [2]
active: [6] 13.2 µM | [7] 5.26 µM | [10] 8.33 µM | [5] 1.66 µM

O=c1ccn([C@@H]2O[C@H](CO)[C@H](O)[C@H]2O)c(=O)[nH]1
inactive: [4]
active: [1] 11.8 µM | [3] 8.33 µM | [10] 7.43 µM | [5] 23.5 µM

CC(=O)O[C@]1(C(C)=O)CC[C@@H]2[C@@H]3C[C@H](C)C4=CC(=O)CC[C@]4(C)[C@H]3CC[C@@]21C
active: [1] 16.6 µM | [2] 23.5 µM | [3] 20.9 µM | [5] 13.2 µM

COC[C@@H](c1ccc(C(F)(F)F)cc1)N1CCN(C2(C)CCN(C(=O)c3c(C)ncnc3C)CC2)C[C@H]1C
active: [10] 9.35 µM | [5] 2.35 µM
inactive: [1] | [2] | [4]

CNC(=O)c1ccccc1Sc1ccc2c(C=Cc3ccccn3)n[nH]c2c1
inactive: [4]
active: [1] 16.6 µM | [3] 20.9 µM | [10] 20.9 µM | [5] 16.6 µM

NC1=N[C@@]2(c3cc(NC(=O)c4ccc(F)cn4)ccc3F)COC[C@@H]2CS1
inactive: [1] | [4]

NC(=O)[C@@H](CCC(F)(F)F)N(Cc1ccc(-c2ncon2)cc1F)S(=O)(=O)c1ccc(Cl)cc1
inactive: [2] | [4]
active: [1] 18.7 µM | [3] 26.4 µM | [5] 16.6 µM

O=c1c(-c2ccc(O)cc2)coc2cc(O[C@@H]3O[C@H](CO)[C@H](O)[C@H](O)[C@H]3O)ccc12
inactive: [1] | [2] | [10] | [5]

N#CC1(c2ccc(NC(=O)c3cccnc3NCc3ccncc3)cc2)CCCC1
active: [1] 23.5 µM | [3] 18.7 µM
inactive: [4] | [5]

O=C(CCN1CCN(C(=O)OCc2cc(Cl)cc(Cl)c2)CC1)c1ccc2[nH]c(=O)oc2c1
active: [3] 10.5 µM | [5] 13.2 µM
inactive: [1] | [9] | [10] | [4]

NC(CO)(CO)CCc1ccc(Sc2cccc(OCc3ccccc3)c2)cc1Cl
active: [6] 9.35 µM | [8] 13.2 µM | [2] 18.7 µM | [3] 23.5 µM | [10] 20.9 µM | [5] 3.32 µM

Cc1ccc(C(C)(O)c2nc3ccccc3s2)c(C)c1 (centres undefined)
inactive: [6] | [7] | [2] | [10] | [4]

O=C(O)[C@H]1O[C@H](Oc2cc3oc(-c4ccccc4)cc(=O)c3c(O)c2O)[C@H](O)[C@@H](O)[C@H]1O
active: [1] 16.6 µM | [2] 20.9 µM | [3] 20.9 µM
inactive: [10]

CNC1CCC(N(Cc2cccc(-c3ccncc3)c2)C(=O)c2sc3c(F)ccc(F)c3c2Cl)CC1 (centres undefined)
active: [6] 10.5 µM | [7] 1.48 µM | [2] 16.6 µM | [3] 26.4 µM | [10] 4.69 µM | [4] 23.5 µM | [5] 14.8 µM

O=C1NC(=O)C(=Cc2ccc3nccnc3c2)S1
active: [1] 8.12 µM | [2] 12.9 µM | [3] 8.12 µM | [10] 3.63 µM | [5] 6.45 µM

O=C(N[C@@H](c1ccccc1)[C@@H]1CCCCN1)c1cccc(C(F)(F)F)c1Cl
active: [1] 7.43 µM | [3] 1.32 µM | [5] 20.9 µM
